Screen size: about 5,500 compounds; about 2,000 (36%) were called active. About 18% were inconclusive and are not listed. Rule as the data show it: active = normalized growth mostly below about 0.91 (no sharp cut-off); inconclusive = no clear call, values can overlap the other calls; inactive = mostly above about 0.92. This is one part of the list.
Assay: chemical genetic growth profiling, strain panel (AID 1159580);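 also: tested at 20 µM; growth read once vehicle control cultures reached saturation at 30 °C; 1 = growth at the plate median or of vehicle wells; lower values mean less growth of the strain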
Conditions: growth OD
[1] = S. cerevisiae deletion strains, locus YAL013W, strain DEP1, active compounds read low
[2] = S. cerevisiae deletion strains, locus YJR075W, strain HOC1, active compounds read low
[3] = S. cerevisiae deletion strains, locus YMR307W, strain GAS1, active compounds read low
[4] = S. cerevisiae deletion strains, locus YNL322C, strain KRE1, active compounds read low
[5] = S. cerevisiae deletion strains, locus YPL055C, strain LGE1, active compounds read low
[6] = S. cerevisiae deletion strains, locus YPL241C, strain CIN2, active compounds read low

Measured: normalized growth

COc1ccccc1CC(=O)NC1CCN(Cc2ccccc2)CC1
inactive: [1] 1.01 | S. cerevisiae deletion strains, locus YBR229C, strain ROT2, active compounds read low 1 | S. cerevisiae deletion strains, locus YDL101C, strain DUN1, active compounds read low 1.01 | S. cerevisiae deletion strains, locus YDL134C, strain PPH21, active compounds read low 1.02 | S. cerevisiae deletion strains, locus YDR150W, strain NUM1, active compounds read low 0.993 | S. cerevisiae deletion strains, locus YEL061C, strain CIN8, active compounds read low 1.02 | S. cerevisiae deletion strains, locus YGR078C, strain PAC10, active compounds read low 1.01 | S. cerevisiae deletion strains, locus YGR229C, strain SMI1, active compounds read low 1.02 | S. cerevisiae deletion strains, locus YHR030C, strain SLT2, active compounds read low 0.943 | S. cerevisiae deletion strains, locus YHR087W, strain rtc3, active compounds read low 0.998 | S. cerevisiae deletion strains, locus YJR043C, strain POL32, active compounds read low 1.01 | [2] 1.02 | S. cerevisiae deletion strains, locus YKL190W, strain CNB1, active compounds read low 1.01 | S. cerevisiae deletion strains, locus YLR039C, strain RIC1, active compounds read low 0.947 | S. cerevisiae deletion strains, locus YLR058C, strain SHM2 (second series), active compounds read low 1.01 | S. cerevisiae deletion strains, locus YLR085C, strain ARP6, active compounds read low 1.04 | S. cerevisiae deletion strains, locus YLR262C, strain YPT6, active compounds read low 0.826 | S. cerevisiae deletion strains, locus YML094W, strain GIM5, active compounds read low 0.991 | S. cerevisiae deletion strains, locus YMR219W, strain ESC1, active compounds read low 1.01 | S. cerevisiae deletion strains, locus YMR263W, strain SAP30, active compounds read low 1.02 | [3] 1.11 | S. cerevisiae deletion strains, locus YNL153C, strain GIM3, active compounds read low 1.01 | S. cerevisiae deletion strains, locus YNL298W, strain CLA4 (second series), active compounds read low 1.04 | [4] 1 | S. cerevisiae deletion strains, locus YNR030W, strain Alg12, active compounds read low 1.02 | S. cerevisiae deletion strains, locus YOL006C, strain TOP1, active compounds read low 0.947 | [5] 1.01 | [6] 1.13 | S. cerevisiae deletion strains, locus YPR135W, strain CTF4, active compounds read low 1.07 | S. cerevisiae strains, strain wild type, active compounds read low 1.02

CC(C)Oc1cccnc1N(C)C1CCN(Cc2ccccc2)CC1
inactive: [1] 1.02 | S. cerevisiae deletion strains, locus YAL040C, strain CLN3, active compounds read low 0.983 | S. cerevisiae deletion strains, locus YCL061C, strain MRC1 (second series), active compounds read low 1 | S. cerevisiae deletion strains, locus YDR363W, strain ESC2, active compounds read low 1 | S. cerevisiae deletion strains, locus YER002W, strain NOP16, active compounds read low 0.967 | [2] 1.01 | [3] 1.03 | S. cerevisiae deletion strains, locus YNL128W, strain TEP1, active compounds read low 1.01 | S. cerevisiae deletion strains, locus YNL175C, strain NOP13, active compounds read low 0.991 | S. cerevisiae deletion strains, locus YNL197C, strain WHI3, active compounds read low 0.991 | S. cerevisiae deletion strains, locus YNL224C, strain SQS1, active compounds read low 1 | [4] 1.01 | S. cerevisiae deletion strains, locus YOR083W, strain WHI5 (second series), active compounds read low 0.976 | [5] 1 | [6] 1.01

Source: PubChem BioAssay AID1159580 (chemical genetic matrix, 2015)
